Compounds with a hit are over-represented: about 21% of the library has one in this group of screens.
Cycloheximide cs – Cycloheximide Counterscreen for Small Molecule Inhibitors of Shiga Toxin; 300,000 compounds, 12% hits; cell reporter, cycloheximide protein synthesis inhibition counterscreen; max response, %; in the data active means max response mostly above about 13%, no sharp cut-off; inactive means mostly below about 14%; further: read at 38.3 µM for the half of the compounds with a filed dose; 0% is about no effect
HCMV inh – qHTS Assay for inhibitors of the human cytomegalovirus (HCMV); HFF cells, HCMV-luciferase reporter, 72 h; stronger effect = lower value; activity change, negative = inhibition, % at 57.5 µM; 410,000 compounds, 4.5% hits; in the data active means activity change below about -60%; inconclusive means no clear call, values can overlap the other calls; inactive means above about -39%; further: on the % scale 0 is the no-effect control and ±100 the full control effect
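Screen run at 2 compound doses on HFFs infected with reporter HCMV, MOI 1 PFU/cell. Luciferase activity from cell lysates at 72 h post infection gave inhibition relative to buffer-only and Salinomycin wells.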
Pf growth 96h – Primary qHTS for delayed death inhibitors of the malarial parasite plastid, 96 hour incubation; 320,000 compounds, 6.9% hits; P. falciparum luciferase reporter growth, 96 h; Potency, µM (titrated, usually from 28.7 µM), for inactives: at the top dose activity change, negative = inhibition, hits mostly inhibitors; AID 504834, 2011; further: potency means the concentration at half of the fitted maximal effect; on the % scale 0 is the no-effect control and ±100 the full control effect
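Luminescence readout: decreased luciferase signal marks inhibited growth of reporter-expressing P. falciparum in infected red cells (2% hematocrit, 0.05% parasitemia final), exposed to compound two generations (96 h, 37 C, 5% CO2).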
Shiga toxin inh – A qHTS for Small Molecule Inhibitors of Shiga Toxin; 290,000 compounds, 9.2% hits; inhibition, % at 38.7 µM; Vero cells, Shiga toxin protein synthesis inhibition reporter; AID 2315, 2010; in the data active means inhibition mostly above about 28%, no sharp cut-off; inactive means mostly below about 43%; further: 0% is about no effect
Pf growth 48h – Primary qHTS for delayed death inhibitors of the malarial parasite plastid, 48 hour incubation | Potency, µM (series often up to 28.7 µM), inactives show at the top dose activity change, negative = inhibition, actives largely listed as inhibitors | AID 504832, 2011 | 310,000 compounds, 5.9% hits | P. falciparum luciferase growth in erythrocytes, 48 h; further: potency means the concentration at half of the fitted maximal effect; on the % scale 0 is the no-effect control and ±100 the full control effect
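First compound was added to culture medium, then infected red cells at 0.1% parasitemia and 2% hematocrit (final). After incubation at 37 C under 5% CO2, luciferase detection reagent was dispensed and light output recorded.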
HCV inh – qHTS Assay for Inhibitors of Hepatitis C Virus (HCV) | Huh7.5.1 HCVcc-Cre infection, luciferase reporter, 44 h | Potency, µM (series often up to 41.8 µM), for the others: at the highest dose activity change, negative = inhibition, hits mostly inhibitors | 340,000 compounds, 3.4% hits | AID 651820, 2012; further: potency means the concentration at half of the fitted maximal effect; on the % scale 0 is the no-effect control and ±100 the full control effect
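Infectious HCV cell culture screen: compound-treated cells (1,000/well, pre-plated 4 h) are infected with HCVcc-Cre at roughly 0.5 moi and grown 44 h. Infection is quantified by luciferase signal after 15 min substrate incubation at room temperature.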
* hit, by the source's call; ? = inconclusive; . = no result given. Unless noted, the call rests on the fitted dose curve; in most records, active means well fitted inhibition curve with a large enough effect; inconclusive means small, poorly fitted or top-dose-only effect, or another doubt; inactive means no such curve, though single readings can be large or run the other way.

SMILES | Cycloheximide cs | HCMV inh | Pf growth 96h | Shiga toxin inh | Pf growth 48h | HCV inh
CCN(CC)S(=O)(=O)c1cnccc1N1CCN(c2cccc(Cl)c2)CC1 | -4.0 | -29.3 | 2.94µM* | -13.3 | 3.29µM* | -18.2%
Cc1ccc(C(=O)N/C(=C\c2sccc2C)C(=O)NCc2ccco2)cc1 | -2.5 | -15.0 | 3.29µM* | -3.7 | 7.7% | 7.6%
CC1CCCC/C1=N\NC(=S)Nc1ccccc1 (centres undefined) | 18.2* | ? | ? | 29.7 | -29.5% | 10.8%
OCC1OC(c2ccc(O)cc2O)C(O)C1O (centres undefined) | . | -15.3 | . | . | . | .
O=c1c2ccccc2nc(-c2ccc(-c3ccccc3)cc2)n1-c1ccncc1 | 25.8* | 111.5 | ? | 21.4 | ? | 5.1%
CCN1CCc2c(C#N)c(N3CCCCC3)nc(N3CCOCC3)c2C1 | 5.7 | -14.3 | ? | -20.8 | ? | -18.4%
Cc1ccc(S(=O)(=O)Nc2ccc3c(c2)C(=O)N([C@H](C)CO)C[C@H](C)[C@@H](CN(C)C(=O)NC2CCCCC2)OCCCC[C@@H](C)O3)cc1 | . | -63.1* | . | . | . | .
CCCC(=O)Nc1c(C)n[nH]c1C | -3.7 | 14.8 | 0.586µM* | 0.4 | 1.4% | 17.5%
N#Cc1cc2sc3nnc(-c4ccncc4)n3c2cc1C#N | -1.2 | -62.1* | ? | -10.8 | 13.1µM* | ?
OCCN(C=NC1=NN(c2cccc(C(F)(F)F)c2)CC1)CCO | -2.4 | -10.2 | 410.3% | -13.2 | 61.0% | -21.1%
CCOC(=O)Nc1nnc(-c2ccccc2OC)s1 | 21.4* | ? | 12.1% | 32.8* | 56.2% | ?
Cc1ccc(S(=O)(=O)c2nnn3c2nc(N2CCC(C(N)=O)CC2)c2ccccc23)cc1 | 1.8 | -17.9 | -3.2% | -7.6 | -7.7% | -10.2%
COc1ccc(N2C(=O)CCC2=O)cc1 | 0.9 | 35.3 | ? | -19.6 | 15.1% | 2.3%
O=C(CCS(=O)(=O)c1ccccc1)NCc1ccccc1 | 14.3 | 10.9 | 16.6% | 29.3 | 39.6% | 23.7%
CC(=O)c1cccc(Oc2ncccn2)c1 | -4.0 | 13.8 | 7.8% | 3.0 | . | -9.6%
O=C([O-])c1cc(-c2ccccc2)cc(-c2ccccc2)[n+]1CCc1ccc(Cl)cc1 | . | -79.5* | . | . | . | 1.1%
CCOC(=O)C(C)Sc1nnc(NC(=O)c2ccc(C)c([N+](=O)[O-])c2)s1 (centres undefined) | -4.5 | 39.5 | 14.7µM* | -13.8 | -2.6% | 2.8%
CC(C)(C)C(=O)COC(=O)c1cc2ccccc2cc1O | 25.3* | 74.9 | . | 38.7 | 50.0% | 6.8%
COCC1CN(CCc2ccc(F)cc2)S(=O)(=O)c2c(F)cccc2O1 (centres undefined) | . | -19.3 | . | . | . | .
CC(=O)c1c(O)c(C)c(-c2ccccc2)n(-c2ccccc2)c1=O | -3.6 | 27.0 | 1.8% | 21.6 | 9.3% | -1.6%
Cc1c2cnn(CC(=O)NCc3ccc(F)cc3)c(=O)c2c(C)n1Cc1ccccc1F | . | 1.8 | . | . | . | .
COc1cccc(NC(=O)CSC2=Nc3ccccc3C3=NC(CC(=O)NCc4ccc5c(c4)OCO5)C(=O)N23)c1 (centres undefined) | . | 35.9 | . | . | . | .
CCCn1c(CCC(=O)Nc2ccc(C)c(Cl)c2)nc2cccnc21 | . | -20.4 | . | . | . | .
CC(=O)Nc1ccc(OC(=O)N(C)c2ccc(C)cc2)cc1 | -2.6 | -7.4 | 9.28µM* | 1.6 | ? | 3.5%
Cn1c(Cc2ccccc2)[n+](C)c2ccccc21 | -3.3 | -17.7 | ? | -14.5 | ? | ?
COc1cc(-c2nnc(SCC(=O)NC(C)C)o2)cc(OC)c1OC | . | 21.3 | . | . | . | .
CC(=O)c1ccc(N2CCN(Cc3cc(=O)n4c(-c5ccccc5)csc4n3)CC2)cc1 | . | 9.7 | . | . | . | 12.6µM*
